± gives the standard deviation.
Key:
Conditions in all cases: modulator concentration 10 µM
[1] = system: RAW-Dual (murine macrophage reporter line); assay: NF-kB reporter (SEAP) activity fold change vs agonist alone; higher = enhanced NF-kB activity
How it was run: (§1)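 Overnight stimulation with a PRR agonist followed pre-incubation for 1 hour at 37 °C with compound at 10 μM final. This was done in RAW-Dual murine macrophage reporter cells seeded at 50 000 per well in 384-well plates. NF-κB (SEAP, QUANTI-Blue absorbance at 620 nm) and IRF (Lucia luciferase, QUANTI-Luc luminescence) were read from the supernatant. Each reporter's fold change relative to the mean agonist-only control on the same plate was averaged over replicate plates.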

[2] = system: RAW-Dual (murine macrophage reporter line); assay: IRF reporter (Lucia luciferase) activity fold change vs agonist alone; higher = enhanced IRF activity
How it was run: as §1

[3] = system: RAW-Dual (murine macrophage reporter line); assay: viability score (confluency relative to resting cells, overnight) (fraction); higher = more viable, active = viable (0.7 or more)
How it was run: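 Overnight exposure to 10 μM final compound was carried out on RAW-Dual macrophages in 384-well plates. IncuCyte software generated two confluency masks over all wells imaged with IncuCyte. The viability score gives confluency in relation to resting cells. A compound met the cutoff if each mask exceeded 70% of resting cells.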

[4] = agonist: CpG ODN 1826 0.5 ug/mL

| Compound | NF-kB reporter [1, 4] | NF-kB reporter ([1]; agonist: LPS 0.1 ug/mL) | NF-kB reporter ([1]; agonist: MPLA […]) | IRF reporter ([2]; agonist: 3'3'-cGAMP 10 ug/mL) | IRF reporter ([2]; agonist: LPS 0.1 ug/mL) | IRF reporter ([2]; agonist: MPLA […]) | viability score [3] |
| --- | --- | --- | --- | --- | --- | --- | --- |
| CC(=O)N1CCN(c2ccc(OC[C@H]3CO[C@](Cn4ccnc4)(c4ccc(Cl)cc4Cl)O3)cc2)CC1 | 0.723 ± 0.072 | 1.06 ± 0.071 | 1.03 ± 0.025 | 0.925 ± 0.094 | 1.07 ± 0.15 | 1.07 ± 0.27 | 1 (active) |
| COc1c(C)cnc(Cn2cccc(-c3nc(C)no3)c2=O)c1C | 0.826 ± 0.2 | 0.937 ± 0.092 | 0.967 ± 0.061 | 0.95 ± 0.033 | 0.995 ± 0.18 | 1.1 ± 0.22 | 0.997 (active) |
| Cc1ccc(S(=O)(=O)n2c(C)nc3ccccc32)cc1 | 1.13 ± 0.22 | 1 ± 0.18 | 0.897 ± 0.089 | 0.969 ± 0.025 | 1.2 ± 0.13 | 1.27 ± 0.13 | 0.959 (active) |
| COc1ccc(C2=CC(c3cc(OC)c(OC)c(OC)c3)n3ncnc3N2)cc1 (configuration not stated) | 1.26 ± 0.087 | 1.08 ± 0.066 | 1.22 ± 0.087 | 1.15 ± 0.047 | 1.07 ± 0.07 | 1.27 ± 0.15 | 0.985 (active) |
| CC(C)NCC(O)c1ccc(NS(C)(=O)=O)cc1.Cl (configuration not stated) | 0.99 ± 0.098 | 1.02 ± 0.057 | 1 ± 0.043 | 1.01 ± 0.056 | 0.978 ± 0.082 | 0.99 ± 0.09 | 1 (active) |
| CCC1(C)CC(CCN)(c2ccc(C)cc2)CCO1 (configuration not stated) | 0.826 ± 0.053 | 1.02 ± 0.08 | 0.992 ± 0.047 | 0.822 ± 0.048 | 0.904 ± 0.06 | 0.843 ± 0.083 | 0.962 (active) |
| O=C(NCC(O)Cn1ccccc1=O)c1ccc(Cl)s1 (configuration not stated) | 0.94 ± 0.1 | 0.869 ± 0.087 | 1.01 ± 0.087 | 1.02 ± 0.047 | 1.41 ± 0.09 | 1.46 ± 0.12 | 1 (active) |
| CCN(CC)S(=O)(=O)c1ccc(C(=O)Nc2cc(C)nn2-c2nc(C)c(C)c(=O)[nH]2)cc1 | 0.153 ± 0.012 | 0.267 ± 0.065 | 0.434 ± 0.015 | 0.883 ± 0.05 | 0.957 ± 0.099 | 0.994 ± 0.086 | 0.99 (active) |
| COCCOC(=O)C1=C(C)NC(C)=C(C(=O)OCC=Cc2ccccc2)C1c1cccc([N+](=O)[O-])c1 (configuration not stated) | 0.586 ± 0.052 | 0.539 ± 0.074 | 1.07 ± 0.068 | 0.548 ± 0.035 | 1.06 ± 0.035 | 2.1 ± 0.43 | 0.989 (active) |
| CCCCCOC(=O)CSc1nnc(-c2ccc(Cl)cc2Cl)o1 | 0.957 ± 0.076 | 0.981 ± 0.083 | 0.99 ± 0.048 | 1.07 ± 0.23 | 1.04 ± 0.051 | 1.02 ± 0.14 | 1 (active) |
| CC#CCn1c(N2CCCC(N)C2)nc2c1c(=O)n(Cc1nc(C)c3ccccc3n1)c(=O)n2C (configuration not stated) | 0.931 ± 0.24 | 1.08 ± 0.085 | 0.972 ± 0.065 | 0.925 ± 0.033 | 1.23 ± 0.15 | 1.39 ± 0.13 | 0.988 (active) |
| CCCOc1ccc(C2NC(=O)NC(C)=C2C(=O)OC(C)C(C)(C)C)cc1OC (configuration not stated) | 0.557 ± 0.033 | 1.04 ± 0.063 | 0.746 ± 0.052 | 0.478 ± 0.016 | 0.722 ± 0.077 | 0.656 ± 0.061 | 0.96 (active) |
| O=C(c1ccccc1)c1ccc2n1CCC2C(=O)O (configuration not stated) | 0.921 ± 0.13 | 1.09 ± 0.14 | 0.895 ± 0.073 | 0.94 ± 0.048 | 1.15 ± 0.26 | 1.04 ± 0.16 | 0.996 (active) |
| O=C(Nc1ccccn1)NC1CCS(=O)(=O)C1 (configuration not stated) | 0.659 ± 0.37 | 0.918 ± 0.22 | 0.748 ± 0.14 | 0.881 ± 0.12 | 1.34 ± 0.085 | 1.23 ± 0.23 | 0.948 (active) |
| Cc1ccc(S(=O)(=O)O)cc1.NC(=O)c1cccc2cn(-c3ccc([C@@H]4CCCNC4)cc3)nc12 | 0.0798 ± 0.0034 | 0.142 ± 0.017 | 0.372 ± 0.027 | 0.041 ± 0.0076 | 0.0678 ± 0.01 | 0.0808 ± 0.016 | 0.881 (active) |
| CN(C/C=C/C#CC(C)(C)C)Cc1cccc2ccccc12 | 0.812 ± 0.066 | 0.987 ± 0.059 | 1.08 ± 0.095 | 1.12 ± 0.055 | 1.24 ± 0.078 | 1.27 ± 0.12 | 1.01 (active) |
| N=C(N)Nc1nc(-c2ccccc2)c(-c2ccccc2)s1 | 0.98 ± 0.2 | 1.23 ± 0.18 | 1.29 ± 0.1 | 1.27 ± 0.06 | 1.26 ± 0.22 | 1.33 ± 0.19 | 1 (active) |
| COc1ccc(-c2cc(CNC(=O)c3c(F)cccc3F)no2)cc1 | 0.713 ± 0.041 | 0.742 ± 0.11 | 0.744 ± 0.042 | 0.878 ± 0.081 | 1.4 ± 0.22 | 1.72 ± 0.45 | 0.947 (active) |
| Cc1ccccc1C(=O)Nc1ccc(C(=O)N2CCCC(N(C)C)c3ccccc32)cc1 (configuration not stated) | 1.05 ± 0.27 | 1 ± 0.05 | 0.929 ± 0.065 | 0.94 ± 0.046 | 1.15 ± 0.18 | 1.17 ± 0.13 | 1 (active) |
| CCCCc1oc2ccc(NS(C)(=O)=O)cc2c1C(=O)c1ccc(OCCCN(CCCC)CCCC)cc1.Cl | 0.403 ± 0.048 | 0.998 ± 0.099 | 1.3 ± 0.14 | 0.945 ± 0.067 | 1.2 ± 0.12 | 1.27 ± 0.18 | 0.29 (inactive) |
| NCCNc1ccc(NCCN)c2c1C(=O)c1ccncc1C2=O.O=C(O)/C=C\C(=O)O.O=C(O)/C=C\C(=O)O | 0.917 ± 0.04 | 1 ± 0.085 | 1.13 ± 0.066 | 1.02 ± 0.049 | 1.36 ± 0.29 | 1.66 ± 0.55 | 0.97 (active) |
| COC(=O)C1=CN(CC2CCCO2)C=C(C(=O)OC)C1c1ccc(F)cc1 (configuration not stated) | 1.06 ± 0.065 | 0.875 ± 0.069 | 1.22 ± 0.063 | 0.886 ± 0.062 | 0.95 ± 0.046 | 0.961 ± 0.13 | 0.996 (active) |
| CCn1c(=O)c2c(nc(/C=C/c3ccc(OC)c(OC)c3)n2C)n(CC)c1=O | 1.56 ± 0.31 | 1.27 ± 0.33 | 1.14 ± 0.094 | 0.721 ± 0.044 | 1.21 ± 0.27 | 1.32 ± 0.26 | 0.986 (active) |
| CC(C)C(=O)Nc1ccc([N+](=O)[O-])c(C(F)(F)F)c1 | 1.42 ± 0.3 | 1.06 ± 0.077 | 1.25 ± 0.2 | 0.762 ± 0.04 | 0.97 ± 0.11 | 1.04 ± 0.12 | 0.968 (active) |
| CCOc1ccc(-c2nc3c(c(C)nn3-c3ccccc3)c3cc(OC)c(OC)cc23)cc1 | 0.812 ± 0.063 | 0.934 ± 0.089 | 1.05 ± 0.095 | 0.948 ± 0.043 | 1.29 ± 0.075 | 1.48 ± 0.14 | 1 (active) |
| CC(=O)C1=C(C)OC2(O)c3ccccc3C(=O)C12O (configuration not stated) | 0.903 ± 0.11 | 0.947 ± 0.089 | 1.23 ± 0.13 | 0.831 ± 0.029 | 1.02 ± 0.18 | 0.824 ± 0.12 | 0.945 (active) |
